Consider 40 compounds from PubChem BioAssay (NCATS).

Where “and” joins values, the source holds several entries; their conditions need not be identical. Equal entries are not always repeated. Results filed as inconclusive are left out. Calls of active or inactive are those of the source. The call rests on the fitted dose curve; in most records, active means well fitted cell-killing curve with a large enough effect; inconclusive means small, poorly fitted or top-dose-only effect; inactive means flat fitted curve, though single readings scatter.

A short description of this test: Cellular viability qHTS for adrenocortical cancer (ACC) cell line NCI-H295R (AID 1963990). Further: nearly all actives have a fitted effect of over 60% in size. The note with it: CellTiter-Glo ATP luminescence, 48 h; series mostly up to 46.1 µM; activity change, negative = viability loss: at the top concentration. The text has this: PI: Naris Nilubol, MD Surgical Oncology Program, National Cancer Institute (NCI) National Institute of Health (NIH), Bethesda, Maryland Adrenocortical cancer (ACC) is a rare malignancy with poor survival outcomes and few treatment options. Currently, mitotane is the only FDA-approved therapy for ACC. Although adjuvant radiation therapy is rarely utilized, it has the potential to improve survival in select cases. Through a quantitative high-throughput drug screen (qHTS), we identified auranofin (AF), a thioredoxin reductase (TXNRD) inhibitor, as a promising candidate drug. This study aims to evaluate whether AF can enhance the efficacy of radiation therapy in the treatment of ACC. Two human ACC cell lines, SW-13 and NCI-H295R, were screened using the National Center for Advancing Translational Sciences (NCATS) Pharmaceutical Collection (NPC) and the Mechanism Interrogation PlatE (MIPE) library (~4,991 compounds). CellTiter-Glo (Cat # G7570, Promega, Madison, WI) was utilized to measure cell viability. Described herein are the results of the corresponding viability assay.
PROTOCOL TABLE (as described by Inglese J, Shamu CE and Guy RK. 2007) SEQUENCE No. (e.g., 1, 2, 3, etc.); […] (e.g., Cells, Incubation, Reagent, etc.); VALUE; DESCRIPTION. 1; Cells; 5 uL; white, solid-bottom, 1536-well tissue-culture treated plates. 2; Time; overnight culture at 37C with 5% CO2. 3; Compounds and control; 23 nL; Kalypsis pin tool (Wako USA) equipped with a 1536-well pin head to transfer to the assay plates. 4; Time; 48 hours; 37C with 5% CO2. 5; Reagent; 4 uL; CellTiter-Glo luminescent substrate mix. 6; Time; 20 min at room temperature. 7; Detection; Luminescence; ViewLux plate reader NOTES (numbers refer to Sequence numbers above) 1. NCI-H295R cells were harvested from a T175 flask and resuspended in ITS-supplemented DMEM serum-free medium at a concentration of 300 000 cells/mL. Then 5 uL of resuspended cells were dispensed into each well of white, solid-bottom, 1536-well tissue-culture-treated plates using a multidrop combi dispenser. The plates were covered with stainless steel gasket lids. 2-3. The plates were cultured overnight at 37C with 5% CO2. Twenty-three nL of compounds (eight selected concentrations from the NPC / MIPE) or positive control (10 mM stock of bortezomib) in DMSO was transferred to each well of the assay plate using a pin tool (Kalypsys, San Diego, CA, USA). The final concentration of the compounds in the 5 uL assay volume ranged from 0.5 nM to 46 uM. 4-6. After 48 hours of incubation at 37C and 5% CO2, 4 uL of CellTilter-Glo luminescent substrate mix (Promega, Madison, WI, USA) was added to each well. Then the plates were incubated for 20 minutes at room temperature. 7. After incubation, luminescence was measured using a ViewLux plate reader (PerkinElmer, Waltham, MA, USA) with a clear filter was used to measure the number of metabolically competent cells. To determine compound activity in the qHTS assay, the titration-response data for each sample was plotted and modeled by a four-parameter logistic fit yielding IC50 and efficacy (maximal response) values. Raw plate reads for each titration point were normalized relative to positive control ([…], 100% inhibition) and DMSO-only wells (basal, 0%). REFERENCES: Inglese J, Shamu CE and Guy RK, Reporting data from high throughput screening of small molecule libraries, Nature Chemical Biology, 2007, 3(8): 438-441. doi.org/10.1038/nchembio0807-438.
(In qHTS, concentration-response curves come from the screen itself.)
On to `Nc1[nH]c(=O)ncc1F`, for which the Potency result is “inactive”.

Take `COc1cc2c(Oc3ccc4[nH]c(C)cc4c3F)ccnc2cc1OCC1(N)CC1`: the Potency is 10 µM (active).

`O=C(O)c1cn(-c2ccc(F)cc2)c2cc(N3CCNCC3)c(F)cc2c1=O`: the Potency result was “inactive”.

With `NC1=N[C@H]2[C@H](CS[C@H]2CCCCC(=O)O)N1`, the “activity change, negative = viability loss” value is 1.19% [at 20 µM] (inactive).

Take `CC1=C(C)C(=O)C(C(CCCCCC(=O)O)c2ccccc2)=C(C)C1=O` (stereo not given): the Potency result is “inactive”.

For the compound `CN(C)c1ccccc1CN1CCCN(Cc2ccccc2N(C)C)C1c1ccncc1`, the Potency is 28.2 µM (active).

As to `O=C1C(c2[nH]c3ccccc3c2O)=Nc2ccccc21`, the “activity change, negative = viability loss” value is -12.6% (inactive).

For `Cc1c(F)cc(C(=O)NC2CC2)cc1-c1ccc(C(=O)NCC(C)(C)C)cn1`, the “activity change, negative = viability loss” value is -10.6% (inactive).

As to `Cn1cncc1C(N)(c1ccc(Cl)cc1)c1ccc2c(c1)c(-c1cccc(Cl)c1)cc(=O)n2C` (stereo not given), the Potency was 3.55 µM (active).

Regarding `CCN(CC)CCNC(=O)c1c(C)[nH]c(/C=C2/C(=O)Nc3ccc(-c4csc(-c5ccccc5)n4)cc32)c1C`, the Potency is 3.55 µM (active).

With `CC(C)(O)CC(=O)NCCn1ccc2ncnc(Nc3ccc(Oc4cccc(C(F)(F)F)c4)c(Cl)c3)c21`, the Potency is 8.91 µM (active).

For the compound `Cn1ncc(Cl)c1-c1cc(C(=O)N[C@H](CN)Cc2ccc(F)c(F)c2)sc1Cl`, the Potency was 3.16 µM (active).

As to `c1cc(-c2cnn3cc(-c4ccc(OCCN5CCCCC5)cc4)cnc23)ccn1`, the Potency is 12.6 µM (active).

As for `COc1cc2nc(-c3cc(F)ccc3O)nc(N[C@@H]3CNC[C@H]3C(C)(C)O)c2cc1OC`, the Potency was 6.31 µM (active).

Regarding `CC1(C)O[C@@H]2C[C@H]3[C@@H]4CCC5=CC(=O)CC[C@]5(C)[C@@]4(F)[C@@H](O)C[C@]3(C)[C@]2(C(=O)CCl)O1`, the “activity change, negative = viability loss” value is 0.251% (inactive).

Consider `N=C(N)c1ccc2nc(-c3cc(CC(=O)N[C@@H](CC(=O)O)C(=O)O)cc(-c4cc(S(N)(=O)=O)ccc4O)c3O)[nH]c2c1`, for which the “activity change, negative = viability loss” value is 1.5% (inactive).

`CN(C)C(=O)c1cc2cnc(Nc3ccc(N4CCNCC4)cn3)nc2n1C1CCCC1`: the “activity change, negative = viability loss” value was 0.361% (inactive).

Regarding `O=C(CCCCCCC(=O)Nc1ccccc1)NO`, the Potency is 820 nM (active) and 1 µM (active).

For `CC1(C)S[C@@H]2[C@H](N=CN3CCCCCC3)C(=O)N2[C@H]1C(=O)O`, the “activity change, negative = viability loss” value was -2.23% (inactive).

Turning to `COCCn1c2c([n+](Cc3cnccn3)c1C)C(=O)c1ccccc1C2=O`, the Potency is 2.82 µM (active).

Regarding `Clc1ccc2c(N3CCN(CCCN4CCN(c5ccnc6cc(Cl)ccc56)CC4)CC3)ccnc2c1`, the “activity change, negative = viability loss” value was -21.4% (inactive).

For `CN1CCN(c2c(F)cc3c(=O)c(C(=O)O)cn4c3c2OCN4C)CC1`, the “activity change, negative = viability loss” value is -23.2% [at 20 µM] (inactive).

`C[C@H]1COc2c(C3(N)CC3)c(F)cc3c(=O)c(C(=O)O)cn1c23`: the “activity change, negative = viability loss” value was 0.707% (inactive).

As to `CCn1ccc(NS(=O)(=O)c2ccc(N)cc2)nc1=O`, the “activity change, negative = viability loss” value was -13.3% (inactive).

As to `CCN1CCCC1=O`, the “activity change, negative = viability loss” value is -0.703% (inactive).

As to `COc1cc2ncnc(Nc3cccc(Br)c3)c2cc1OC`, the “activity change, negative = viability loss” value is -27.2% (inactive).

With `CN1CCN(c2ccc(C(=O)Nc3n[nH]c4ccc(Cc5cc(F)cc(F)c5)cc34)c(NC3CCOCC3)c2)CC1`, the Potency was 7.08 µM (active).

As to `C[C@@H](Oc1cc(-c2cnn(C3CCNCC3)c2)cnc1N)c1c(Cl)ccc(F)c1Cl`, the Potency was 3.16 µM (active).

Take `Cc1ccc(F)c(NC(=O)Nc2ccc(-c3cccc4[nH]nc(N)c34)cc2)c1`: the Potency was 15.8 µM (active).

Take `C[C@@H](Nc1ncnc2[nH]c(-c3ccc(O)cc3)cc12)c1ccccc1`: the Potency was 11.2 µM (active).

Consider `COc1cc(OC)cc(OC)c1`, for which the “activity change, negative = viability loss” value was -6.51% (inactive).

As for `O=[N+]([O-])c1cccc(S(=O)(=O)NCCNS(=O)(=O)c2cccc([N+](=O)[O-])c2)c1`, the “activity change, negative = viability loss” value is -9.21% (inactive).

For the compound `CN1CCN(c2ccc(Nc3ncc4cc(C#N)c(=O)n(C5CCCC5)c4n3)cc2)CC1`, the “activity change, negative = viability loss” value was -16.4% (inactive).

Turning to `CN1CCN(c2cc(C(=O)Nc3ccc4c(c3)-c3c(c(C(N)=O)nn3-c3ccc(F)cc3)CC4)c(Cl)cn2)CC1`, the Potency was 25.1 µM (active).

`CC(=O)OC[C@H]1O[C@@](COC(C)=O)(O[C@H]2O[C@H](COC(C)=O)[C@@H](OC(C)=O)[C@H](OC(C)=O)[C@H]2OC(C)=O)[C@@H](OC(C)=O)[C@@H]1OC(C)=O`: the “activity change, negative = viability loss” value is 0.982% (inactive).

Take `COc1ccnc2c1CCCCC2S(=O)c1nc2ccccc2[nH]1` (stereo not given): the “activity change, negative = viability loss” value is -19.2% (inactive).

Take `Cc1ccc(NS(=O)(=O)c2ccc3c(c2)C2C=CCC2C(c2ccc(C(=O)O)cc2)N3)cc1C` (stereo not given): the “activity change, negative = viability loss” value is -0.155% (inactive).

In the case of `CC(=O)Nc1nc(C)c(-c2ccc(Cl)c(S(=O)(=O)NCCO)c2)s1`, the Potency was 25.1 µM (active).

For `CCc1cccc2c3c([nH]c12)C(CC)(CC(=O)O)OCC3` (stereo not given), the “activity change, negative = viability loss” value was -7.18% (inactive).

On to `COc1cc2c3c(n(CCCNCCO)c(=O)c2cc1OC)-c1cc2c(cc1C3=O)OCO2`, for which the Potency is 2.82 µM (active).
